The source of these data is ChEMBL document CHEMBL1157539, “Thousands of chemical starting points for antimalarial lead identification” (Nature, 2010).

Holding throughout (assay type): functional
Assay [1] relates to Plasmodium falciparum. Nature of the assay: GSK_TCMDC: Inhibition of Plasmodium falciparum 3D7 in whole red blood cells, using parasite LDH activity as an index of growth. Test compounds present at 2uM.
For assay [2], the system named is Plasmodium falciparum. Nature of the assay: GSK_TCMDC: Inhibition of Plasmodium falciparum Dd2 in whole red blood cells, using parasite LDH activity as an index of growth. Test compounds present at 2uM.
The subject of assay [3] is HepG2. The assay can be described thus: GSK_TCMDC: Percent inhibition of human HepG2 cell line. Test compounds present at 10uM.

As to `O=C(NC1CCN(Cc2ccc(O)cc2)CC1)c1ccc(Cl)c(Cl)c1.O=C(O)C(F)(F)F`, the Inhibition in assay [1] stood at 95%; in assay [2], 3%; in assay [3], 1%.
In the same order, the values of `CNCc1ccc(-c2cccc(CNCc3ccc(-c4ccccc4)cc3)c2)c(C(=O)OC)c1.O=C(O)C(F)(F)F` are 92%, 19% and 25%.
For `Cc1ccc(Nc2nnc(SCC(=O)Nc3ccc(CN4CCCC4)cc3)s2)cc1`, the values for the Inhibition in assay [1], in assay [2] and in assay [3] were 91%, 0% and 4%, respectively.
On the same counts, the results for `COc1ccc(NC(=O)Nc2ccc(-c3ccc(-c4nc5cccc(C)c5[nH]4)s3)cc2)cc1` are 100%, 96% and 74%.
In the same order, the values of `COc1ccc2ncc(F)c([C@H](O)CN3CCC(NCc4cc5c(cn4)OCCO5)CC3)c2c1.Cl` are 100%, 97% and 5%.
In the same order, the values of `Cc1cccc2nc(-c3cccc(-c4cccc(NC(=O)Nc5ccc(F)c(F)c5F)c4)c3)[nH]c12` are 100%, 99% and 32%.
In the case of `N#CCOc1c(C2CCN(CCCCNC(=O)c3ccc(-c4ccc(C(F)(F)F)cc4)cc3)CC2)ccc2c1CCCC2`, the figures for the Inhibition in assay [1], in assay [2] and in assay [3] were 97%, 48% and 59%, respectively.
In the same order, the values of `CC(=NNC(=N)N)c1ccc2c(c1)Cc1ccccc1-2.Cl` are 100%, 10% and 44%.
On the same counts, the results for `Cc1cc(N(C)C)nc(Nc2ccc(NC(=O)CCc3ccccc3)cc2)n1` are 100%, 84% and 20%.
On the same counts, the results for `CS(=O)(=O)CCNCc1cccc(-c2ccc3c(Nc4ccc(Oc5cccnc5)cc4)ccnc3c2)c1` are 100%, 99% and 27%.
As to `NC(=O)c1c(Cl)nc2ccccc2c1Cl`, the figures for the Inhibition in assay [1], in assay [2] and in assay [3] were 91%, 0% and 2%, respectively.
On the same counts, the results for `Cc1ccc(N2C(=O)C3C(C2=O)C2(c4ccccc4)C(=O)C3(c3ccccc3)C(c3ccccc3)=C2c2ccccc2)cc1` (stereo unspecified) are 92%, 96% and 17%.
On to `O=C(Nc1cccc(F)c1)N(Cc1ccc(-c2ccc(CN3CCNCC3)cc2)cc1)C1CCN(Cc2ccccc2)CC1.O=C(O)C(F)(F)F`, for which the Inhibition worked out at 100% in assay [1], 53% in assay [2] and 18% in assay [3].
In the same order, the values of `Cc1cc(F)ccc1Nc1nc(N(C)c2ccccc2)c2cccc(OCCO)c2n1` are 95%, 94% and 34%.
In the same order, the values of `Cc1cccc2nc(-c3ccc(-c4ccc(CNCCCNS(C)(=O)=O)cc4)s3)[nH]c12.O=C(O)C(F)(F)F` are 99%, 4% and 13%.
For the compound `CN1CCCN(Cc2ccc(-c3cccc(NC(=O)c4ccc(Cl)cc4)c3)cc2)CC1.O=C(O)C(F)(F)F`, the values for the Inhibition in assay [1], in assay [2] and in assay [3] were 98%, 50% and 34%, respectively.
For the compound `Cn1cccc1CCNCc1ccc(-c2cccc(-c3nc4cc(F)ccc4[nH]3)c2)cc1.O=C(O)C(F)(F)F`, the results for the Inhibition in assay [1], in assay [2] and in assay [3] were 93%, 43% and 0%, respectively.
As for `CC(C)(C(=O)NCCC1CCN(CCCCCNC(=O)/C=C/c2ccc(Cl)c(Cl)c2)CC1)c1ccc(Cl)cc1`, the Inhibition in assay [1] came out at 89%; in assay [2], 33%; in assay [3], 92%.
With `CC1CCCCC1N(C)C1CCN(CCCNC(=O)C=Cc2ccccc2Cl)CC1` (stereo unspecified), the Inhibition in assay [1] is on record as 100%; in assay [2] it was 14%; in assay [3], 30%.
`COc1ccc2nccc([C@@H](O)CN3CCC(NC(=O)CCC(=O)c4cc(C(C)(C)C)ccc4OC)CC3)c2c1`: the values for the Inhibition in assay [1], in assay [2] and in assay [3] were 94%, 51% and 26%, respectively.
As for `Cl.OCCNc1nc(Nc2cccc(O)c2)nc2ccccc12`, the Inhibition in assay [1] is reported as 96%; in assay [2] it was 55%; in assay [3], 3%.
In the same order, the values of `Nc1ncc(-c2ccc(Cl)c(Cl)c2)c(N)n1` are 94%, 0% and 65%.
Turning to `CCCCCCN1CCC(NCc2cccc(-n3ccnc3)c2)CC1.O=C(O)C(F)(F)F`, the values for the Inhibition in assay [1], in assay [2] and in assay [3] were 100%, 100% and 3%, respectively.
As for `Cn1ccnc1Sc1ncccc1[N+](=O)[O-]`, the Inhibition in assay [1] is 96%; in assay [2], 2%; in assay [3], 0%.
Regarding `CCCc1cc(C)ccc1OCCCON1C(NC(=O)OCC)=NC(NC(=O)OCC)=NC1(C)C`, the Inhibition in assay [1] turned out to be 95%; in assay [2], 97%; in assay [3], 62%.
`O=C(/C=C/c1ccc(Cl)c(Cl)c1)NCCCCCN1CCC(NC(=O)Nc2ccc(Cl)c(Cl)c2)CC1`: the Inhibition in assay [1] turned out to be 100%; in assay [2], 1%; in assay [3], 23%.
On the same counts, the results for `COc1ccccc1CCNc1nc(C)cc(N[C@@H](Cc2ccccc2)C(=O)NCCOc2ccccc2)n1.O=C(O)C(F)(F)F` are 100%, 76% and 20%.
Turning to `Cc1ccc(OC2CCN(CCCCC3(C)C(=O)Nc4ccccc43)CC2)cc1.Cl` (stereo unspecified), the Inhibition in assay [1] turned out to be 100%; in assay [2], 2%; in assay [3], 63%.
In the same order, the values of `O=C(Nc1ccc(N2CCN(Cc3ccccc3Cl)CC2)cc1)c1ccc([N+](=O)[O-])o1` are 91%, 67% and 100%.
Consider `Cc1cccc2nc(-c3cccc(-c4cccc(NC(=O)COc5ccccc5C(N)=O)c4)c3)[nH]c12`, for which the results for the Inhibition in assay [1], in assay [2] and in assay [3] were 100%, 88% and 22%, respectively.
On the same counts, the results for `CCN(CC)CCNC(=O)c1ccc(N/C=C2\C(=O)Nc3ccc(S(=O)(=O)Cc4c(Cl)cccc4Cl)cc32)cc1` are 100%, 56% and 25%.
In the same order, the values of `C=CCc1cc(Cc2cnc(N)nc2N)c2ccc(C)nc2c1O` are 84%, 3% and 51%.
In the case of `CN(C)CCCOc1cccc(NC(=O)Nc2ccc(Cl)c(Cl)c2)c1.O=C(O)C(F)(F)F`, the Inhibition in assay [1] stood at 90%; in assay [2], 8%; in assay [3], 6%.
Turning to `COc1ccc2nc(Nc3nc4cnccc4[nH]3)sc2c1`, the Inhibition is 88% in assay [1], 26% in assay [2] and 8% in assay [3].
On the same counts, the results for `CCCCC(=O)Nc1nonc1-c1ccc(OCC)c(OCC)c1` are 100%, 95% and 9%.
On the same counts, the results for `CC(Oc1ccc(Cl)cc1)C(=O)N(C)C1CCN(CCCCCNC(=O)/C=C/c2ccc(Cl)c(Cl)c2)CC1` (stereo unspecified) are 85%, 10% and 61%.
On the same counts, the results for `COc1cc(C2CCCCC2)c(OC)cc1CC1c2cc(O)c(Cl)cc2CCN1C.Cl` (stereo unspecified) are 100%, 100% and 12%.
On to `CCOC(=O)c1c(CN(CC)CC)n(-c2ccccc2)c2cc(Br)c(O)cc12`, for which the Inhibition in assay [1] turned out to be 93%; in assay [2] it was 46%; in assay [3], 14%.
On the same counts, the results for `COc1ccc(CCn2c(=N)c(C(=O)NCc3cccnc3)cc3c(=O)n4ccccc4nc32)cc1` are 98%, 5% and 16%.
In the same order, the values of `COc1cc(C=CC(=O)N2CCC3(CC2)CC(=O)c2ccccc2O3)cc(OC)c1OC` are 88%, 66% and 7%.
As for `COC(=O)c1c(C#N)c(OC)cc(O)c1CSC[C@H](Nc1nc(-c2ccc([N+](=O)[O-])cc2)cs1)C(=O)NCCN1CCCCC1`, the Inhibition in assay [1] is reported as 85%; in assay [2] it was 88%; in assay [3], 5%.
On the same counts, the results for `CNC(=O)c1cc(NCCCNCc2ccc(Cl)c(C(F)(F)F)c2)nc2ccccc12.Cl` are 91%, 7% and 25%.
In the same order, the values of `O=C(/C=C/c1ccc(Cl)c(Cl)c1)NC1CCC(CN2CCC(c3nc4cc(O)ccc4[nH]3)CC2)CC1` (stereo unspecified) are 100%, 84% and 41%.
Take `CCCCCCc1ncc(-c2cc3cc(O)c(-c4ccccc4)cc3oc2=O)s1`: the Inhibition in assay [1] worked out at 90%; in assay [2] it was 63%; in assay [3], 4%.
In the same order, the values of `COc1ccccc1CCNc1nc(C)cc(N[C@@H](Cc2ccccc2)C(=O)NCCCOC(C)C)n1.O=C(O)C(F)(F)F` are 99%, 32% and 10%.
In the same order, the values of `CN(C)C(=O)CC(=O)NCc1c(Cl)cccc1Cl` are 95%, 2% and 2%.
In the same order, the values of `O=C(/C=C/c1cccc(C(F)(F)F)c1)NCCCCCN1CCN(C(=O)Nc2ccc(Cl)c(Cl)c2)CC1.O=C(O)C(F)(F)F` are 89%, 0% and 29%.
`CCCCN1CCN(CC(O)CNC(=O)Nc2ccc(Cl)cc2)CC1.O=C(O)C(F)(F)F` (stereo unspecified): the Inhibition turned out to be 100% in assay [1], 99% in assay [2] and 17% in assay [3].
In the same order, the values of `Cc1cccc2nc(-c3cccc(-c4ccc(CNCCc5ccncc5)cc4)c3)[nH]c12.O=C(O)C(F)(F)F` are 100%, 100% and 40%.
In the same order, the values of `CC1(C)S(=O)(=O)CC(O)CS1(=O)=O` are 98%, 9% and 8%.
On the same counts, the results for `CC(=O)c1ccc(-n2ccnc2)cc1` are 92%, 0% and 0%.
Consider `O=C(CCCCCNC(=O)c1ccc(O)c(-c2ccc(Cl)c(Cl)c2)c1)NC1CCCc2ccccc21` (stereo unspecified), for which the Inhibition was found to be 97% in assay [1], 13% in assay [2] and 0% in assay [3].
In the same order, the values of `COc1ccc2nccc([C@@H](O)CN3CCC(NCc4cc5cc(C)ccc5s4)CC3)c2c1.O=C(O)C(=O)O` are 92%, 74% and 13%.
On the same counts, the results for `Br.N=c1sc2ccccc2n1CC(O)c1ccc(Cl)c(Cl)c1` (stereo unspecified) are 99%, 74% and 4%.
On the same counts, the results for `COc1ccc(CNCc2ccsc2)cc1-c1ccc(S(=O)(=O)NCCN2CCCC2)c(C)c1.O=C(O)C(F)(F)F` are 85%, 43% and 49%.
`CC(=O)Nc1nc(C(=O)Nc2cccc(-c3ccc(-c4nc5cc(F)ccc5[nH]4)cc3)c2)cs1`: the Inhibition in assay [1] was 100%; in assay [2] it was 32%; in assay [3], 54%.
On the same counts, the results for `O=C(Nc1cccc(-c2nn3ncccc3c2-c2ccnc(Nc3cccc(C(F)(F)F)c3)n2)c1)c1c(F)cccc1F` are 97%, 68% and 49%.
On the same counts, the results for `Cl.NOCCCCOc1ccc(Cl)cc1` are 98%, 0% and 2%.
On the same counts, the results for `COc1ccc2nccc([C@@H](O)CN3CCC(NCc4nc5c(cc4Cl)OCC(=O)N5)C(F)C3)c2c1.Cl` (stereo partly specified) are 84%, 29% and 4%.
`CCc1cn2c3c(cc(C(=O)N[C@@H](Cc4ccccc4)[C@H](O)CN[C@@H](C)CC)cc13)N(C)S(=O)(=O)CC2.O=CO`: the Inhibition was determined as 99% in assay [1], 98% in assay [2] and 2% in assay [3].
In the same order, the values of `O=C(CCNc1ccnc(NCCc2ccccc2)n1)Nc1ccccc1.O=C(O)C(F)(F)F` are 89%, 19% and 7%.
In the same order, the values of `COc1ccc2nccc([C@@H](O)CN3CCC(NCc4cc5oc(=O)n(C)c5cc4F)CC3)c2c1.O=C(O)C(=O)O` are 99%, 72% and 0%.

As a reminder, the Inhibition is the share of the control response that was lost under treatment. Low readings indicate little suppression, high ones strong suppression.
